The whole screen tested about 290,000 compounds, of which about 3,000 (1%) were called active. No stated cut-off is given here; in the data, active means inhibition mostly above about 36% (no sharp cut-off); inactive means mostly below about 34%. Many of the other results were omitted from the sample, so actives are more common in it than they were.
Biological target: T1, Nucleotide-binding oligomerization domain-containing protein 1, Homo sapiens (UniProt Q9Y239)
T1 sequence (whole entry): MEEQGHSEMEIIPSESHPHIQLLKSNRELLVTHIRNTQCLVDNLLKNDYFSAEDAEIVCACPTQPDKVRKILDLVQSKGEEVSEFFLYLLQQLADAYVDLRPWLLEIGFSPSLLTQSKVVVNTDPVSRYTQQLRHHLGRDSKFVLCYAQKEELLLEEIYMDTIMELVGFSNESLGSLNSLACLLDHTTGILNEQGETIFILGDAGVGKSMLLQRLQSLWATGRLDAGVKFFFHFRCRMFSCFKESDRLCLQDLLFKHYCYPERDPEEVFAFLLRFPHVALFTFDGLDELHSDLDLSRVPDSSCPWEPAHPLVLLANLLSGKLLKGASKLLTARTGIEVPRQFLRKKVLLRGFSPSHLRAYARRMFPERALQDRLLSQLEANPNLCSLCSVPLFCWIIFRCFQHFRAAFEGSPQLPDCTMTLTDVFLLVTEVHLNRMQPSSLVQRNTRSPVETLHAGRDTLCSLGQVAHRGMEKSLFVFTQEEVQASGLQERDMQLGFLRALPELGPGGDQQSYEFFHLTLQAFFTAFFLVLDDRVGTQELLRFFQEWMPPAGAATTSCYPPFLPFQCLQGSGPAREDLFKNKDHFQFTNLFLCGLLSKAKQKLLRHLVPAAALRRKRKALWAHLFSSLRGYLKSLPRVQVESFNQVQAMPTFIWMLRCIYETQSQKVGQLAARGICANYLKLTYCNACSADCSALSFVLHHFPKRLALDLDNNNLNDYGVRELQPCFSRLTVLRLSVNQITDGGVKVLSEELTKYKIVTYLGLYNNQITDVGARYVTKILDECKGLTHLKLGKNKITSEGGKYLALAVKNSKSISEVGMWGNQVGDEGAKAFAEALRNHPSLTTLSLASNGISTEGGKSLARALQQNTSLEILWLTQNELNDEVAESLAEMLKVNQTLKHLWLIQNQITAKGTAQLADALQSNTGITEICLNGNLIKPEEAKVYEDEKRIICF
Experiment: NOD1 signaling inhibitors, primary screen, cell-based, luminescence, uHTS (AID 1578)

outcome, active:
O=C(/C(=C/c1ccc(Cl)cc1)c1nc2ccccc2[nH]1)c1ccccc1
S=C(Nc1ccc(Cl)c(Cl)c1)NC1CCCCC1
COc1cc(Nc2nc3ccccc3nc2NS(=O)(=O)c2ccc([N+](=O)[O-])cc2)cc(OC)c1OC
CCc1ccc(NC(=O)c2cnc(N3CCN(c4ccccn4)CC3)c3ccccc23)cc1
O=C(OCn1ncc(Br)c(Br)c1=O)c1ccccc1Cl
CCCCNC(=O)c1sc(=S)n2c1[nH]c(=O)c1ccccc12
O=C(Sc1cccc2cccnc12)c1ccc(F)cc1
CC(=O)c1c(C)[nH]c(C(=O)OCC(=O)Nc2ccc(C)cc2[N+](=O)[O-])c1C
CC(Oc1ccc(Br)cc1)c1nc2c3ccccc3nc(=S)n2[nH]1 (stereo not given)
Cc1ccc(C)c(N2CCN(C(=O)CCCCCn3c(=S)[nH]c4ccc(N5CCOCC5)cc4c3=O)CC2)c1
Cc1ccc(-n2nc3c(=O)n(C(C)C(=O)NCCc4cccs4)nc(C)c3c2C)cc1 (stereo not given)
Cn1cc(C(=O)CCl)c2ccccc21
COc1cc(C)c(Br)cc1S(=O)(=O)NCc1ccncc1
O=C(Nc1ccc(Cl)cn1)C1CCN(c2ncnc3c2nc2n3CCCCC2)CC1
Cc1cc(N2CCOCC2)c2c(N)c(Br)cc(C)c2n1
O=C(NCc1cccnc1)/C(=C\c1ccc(-c2cccc(Cl)c2)o1)S(=O)(=O)c1ccccc1
CCOc1ccc(/C=C/C(O)=C2/C(=O)N(C)C3(C)CC2c2ccccc2O3)cc1OC (stereo not given)
Nc1cc2ccncc2c2ccccc12
Fc1ccc(NC(=S)NNc2ncc(C(F)(F)F)cc2Cl)c(F)c1
Cc1cccc(C(=O)NNC2=C(C(=O)C(F)(F)F)CCC2)c1O
Cc1ccc(C(=O)NC(C#N)=C(Cl)Cl)cc1
CCCCN(C)S(=O)(=O)c1ccc(C(=O)Nc2nnc(-c3cccs3)o2)cc1
CC1CC(C)CN(C(=O)/C=C/c2ccc([N+](=O)[O-])s2)C1 (stereo not given)
CC1=C(CO)C(=O)OC([C@@H](C)C2CC[C@H]3C4C[C@H]5O[C@]56[C@@H](O)C=CC(=O)[C@]6(C)C4CC[C@]23C)C1 (stereo not given in full)
COc1ccc(-c2csc3ncnc(NCCN4CCOCC4)c23)cc1
O=C(CCl)N1N=C(c2cccs2)CC1c1ccco1 (stereo not given)
Cc1nc2sc(C(N)=O)c(N)c2c2c1CCCC2
Cc1csc2ncnc(N3CCN(S(=O)(=O)c4cccc(C(F)(F)F)c4)CC3)c12
COc1ccc(C(=O)/C=C/C(=O)N(CC(=O)NC2CCCCC2)Cc2ccccc2OC)c(O)c1
O=C(NCc1ccccc1)c1sc(=S)n2c1[nH]c(=O)c1ccccc12
CC(C)N1C(=O)/C(=C/c2nc3ccccc3c(=O)n2-c2ccccc2)c2ccccc21
CC(C)(C)c1ccc(-n2ncc3c2CCCC3NC(=O)C2(C(N)=O)CC2)cc1 (stereo not given)
COc1ccc(C)cc1NC(=O)CSc1ccc(-c2ccccn2)nn1
Cc1nnc(N2CCCC(C(=O)Nc3cc(F)ccc3F)C2)c2nn(-c3ccccc3)c(C)c12 (stereo not given)
COc1cc(OC)cc(-c2cc3nc(C)c(CCC(=O)O)c(C)n3n2)c1
C=CCn1c(SCC(=O)Nc2sccc2C(N)=O)nc2sc(CC)cc2c1=O
O=C(Nc1nnc(-c2ccc3c(c2)OCCO3)o1)c1ccc(Cc2ccccc2)cc1
O=C(/C(=C\c1ccccc1)c1nc2ccccc2[nH]1)c1ccc(Cl)cc1
CC(=O)Cn1ncc(Br)c(Br)c1=O
CCOC(=O)c1ccc(NC(=O)c2ccc(C)c(S(=O)(=O)N3CCOCC3)c2)cc1
Cc1cc(Br)ccc1NC(=O)CNC(=O)Cn1ncc(Cl)c(Cl)c1=O
O=[N+]([O-])c1ccc(Oc2ccc(F)cc2)c2ccncc12
COc1ccc(-c2cc(N)n(S(=O)(=O)c3c(F)c(F)c(F)c(F)c3F)n2)cc1OC
COc1ccc(OC)c(CCNC(=O)C(C)n2nc(C)c3c(C)n(-c4ccc(C)cc4)nc3c2=O)c1 (stereo not given)
COc1ccc(-n2nc(C#N)c(Cl)cc2=O)cc1
O=C(NC1CCCCC1)N1CCN(c2nc(-c3ccccc3)cs2)CC1
CCOc1ccc2c(c1)C(=NNC(=O)c1ccncc1)c1cc(OCC)ccc1-2
COc1ccc(CCNc2cc(N3CCN(C(=O)c4ccccc4F)CC3)ccc2[N+](=O)[O-])cc1OC
C=CS(=O)(=O)c1ccc(Oc2ccc(S(=O)(=O)C=C)cc2)cc1
COc1ccc(-c2cc3nc(C)n(N)c(=O)c3s2)cc1
CC1=C(C(=O)OCc2ccc3c(c2)OCO3)C(c2ccc(O)c([N+](=O)[O-])c2)NC(=O)N1 (stereo not given)
COc1cc(SC)ccc1C(=O)Nc1nc2ccccc2[nH]1
O=C(NC1CCCCC1)C(c1cccnc1)N(C(=O)CCl)c1ccc(F)cc1 (stereo not given)
CC(/C=C/c1ccccc1)=N/NC(=O)c1cc([N+](=O)[O-])cc([N+](=O)[O-])c1
O=C(N/N=C/c1ccccn1)c1cc(-c2ccc(Br)cc2)nc2ccccc12
COc1ccc(CS(=O)/C(Cl)=C(/Cl)C(=O)Nc2ccc(OC)nc2)cc1 (stereo not given)
O=C(c1cc(COc2cccc3cnccc23)on1)N1CCC(c2ccccc2Cl)C1 (stereo not given)
Cc1ccc(NC(=O)c2cc3c(s2)CCCC3)cc1S(=O)(=O)Nc1ccccc1Cl
COc1cc(/C=C/C(=O)c2ccc(NS(=O)(=O)c3ccc(C)cc3)cc2)cc(OC)c1O
CC1(C)N=C(N)N=C(N)N1c1ccc(OCCCOc2ccccc2)c(Cl)c1.CCS(=O)(=O)O
Cc1cc(C(=O)CN2C(=O)c3ccccc3S2(=O)=O)c(C)n1CC1CCCO1 (stereo not given)
O=C(CN1C(=O)c2ccccc2S1(=O)=O)c1ccc2c(c1)OCCO2
COc1ccc(-c2cn[nH]c2-c2ccc(OC)cc2O)cc1
Cc1ccnc(NC(=O)Cc2ccc(-c3ccccc3)cc2)c1
Cc1ccc(-c2csc3ncnc(Sc4nnc(CN5CCCCCC5=O)o4)c23)cc1
Cc1ccc(NC(=O)CSc2ncnc3ccccc23)cc1S(=O)(=O)N1CCOCC1
O=C(Nc1nc(-c2ccccn2)cs1)c1cc(Cl)ccc1[N+](=O)[O-]
Cc1ccc(-c2csc(NC3OC(=O)c4ccccc43)n2)cc1 (stereo not given)
COc1ccc(C)cc1NC(=O)c1ccccc1NS(=O)(=O)c1ccc(Cl)s1
COc1ccc2ncn(-c3ccccc3)c2c1
Cc1ccc(NC(=O)O/N=C/c2c(C)nn(C(C)(C)C)c2C)cc1Cl
Cn1nccc1C(=O)NC1CCCc2c1cnn2-c1ccc(F)cc1F (stereo not given)
COc1ccc(-c2csc3ncnc(NCCCO)c23)cc1
CCOC(=O)c1c(-c2ccccc2)oc2cc(Br)c(O)c(C=O)c12
CCCCCCCCC[n+]1cccc2c3ccccc3ccc21.[Br-]
Cc1c(CCC(=O)O)c(=O)oc2cc3oc4c(c3cc12)CCCC4
O=c1c2ccccc2nc(/C=C/c2cc(Br)ccc2O)n1CCCO
CN(Cc1ccccc1)C1=CC(=[N+]2CCCCC2)CC(C)(C)C1.[I-]
Cn1c(=O)c(C(=O)CCl)c(N)n(Cc2ccccc2)c1=O
Cc1nn(Cc2ccc(Cl)cc2)c(C)c1NC(=O)c1noc2c1CCc1ccccc1-2
O=C1NC(=O)/C(=C\c2ccccc2Oc2ccc(F)c(F)c2)S1
O=c1[nH]c(=O)n(Cc2ccco2)c2c1C(C(F)(F)F)(C(F)(F)F)N=C(c1ccc(F)cc1)N2
CCN(c1ccc(OC)cc1)c1ncnc2nc[nH]c12
Cc1ccc2[nH]c3c(N4CCN(Cc5ccccc5)CC4)ncnc3c2c1
CN(c1ccccc1)S(=O)(=O)c1ccc(C(=O)Nc2nnc(-c3ccc(F)cc3)o2)cc1
CCOC(=O)c1oc2ccc(S(=O)(=O)n3nc(-c4ccc(OC)cc4)cc3N)cc2c1C
O=C(NCCCSc1ccccc1)c1cc(Br)ccc1O
CCCc1nc2c(=O)n(C)c(=O)nc-2n(C)n1
CCOc1ccc(S(=O)(=O)Nc2cnc3ccccc3c2)cc1
CC(=O)NC(=C(Cl)Cl)S(=O)(=O)c1ccccc1
COc1cccc(C(=O)c2sc(NC(C)C)nc2N)c1
COc1ccc(-c2cc(=O)oc3c(C)c(OC(=O)c4cccs4)ccc23)cc1
O=C(N/N=C/c1ccc([N+](=O)[O-])s1)c1ccccc1Br
COc1ccc(-c2cnc(N)nc2-c2ccc(OC)cc2O)cc1
Cl.c1ccc(CNc2ncnc3ccccc23)cc1
Cc1ccccc1NC(=O)/C=C/c1ccc([N+](=O)[O-])s1
Cc1ccc(-c2csc(NC(=O)c3ccc4c(=O)n5c(nc4c3)CCCCC5)n2)cc1
O=C(Nc1nnc(-c2ccc3c(c2)CCCC3)o1)c1ccc(Cl)cc1Cl
CC(C)(C)c1cc(NC(=O)CCl)n(-c2ccccc2)n1
O=C(NC(Nc1nc2ccc([N+](=O)[O-])cc2s1)(C(F)(F)F)C(F)(F)F)c1ccccc1Cl
COc1ccc(-c2cc3nc(CCl)[nH]c(=O)c3s2)cc1
Cn1nccc1C(=O)NC1CCCc2c1cnn2-c1ccc(C(C)(C)C)cc1 (stereo not given)
Cc1cccc(Sc2c(C=O)c3ccccc3n2C)c1
COC(=O)CCn1nnc(-c2ccc(C(C)C)cc2)n1
CC(NC(=O)OCc1ccccc1)C(=O)Oc1cc2oc(=O)cc(-c3ccccc3)c2cc1Cl (stereo not given)

Source: the GenesisPotency data set
